Source: PubChem BioAssay AID720511 (Broad Institute, 2013)
About 1,300 (0.37%) of roughly 350,000 compounds were called active.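 The calls were made as follows: active = mean added fluorescence quench of at least 8% versus neutral control, with both replicates also reaching 8%; inconclusive = only one of the mean or replicate conditions met; inactive = mean below 8% and not both replicates reaching 8%.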 The list comes from a sample in which actives are over-represented; it also holds similar structures and randomly drawn compounds.

Assay: F508del CFTR correction, initial screen, CFBE line, single point (AID 720511);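 also: cells transiently co-express mutant CFTR-F508del with the halide-sensitive YFP; corrector assay measuring rescue of mutant channel to the surface after 24 h compound exposure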
Conditions: CFBE cells, YFP halide quenching, at 7.58 µM, stronger effect = higher value, % fluorescence drop versus neutral controls, stimulated with forskolin plus potentiator P3

Activity (quench increase), active:
COc1ccc(CNS(=O)(=O)c2cc(-c3cc(C)no3)ccc2C(C)C)cc1 10.7%
CCCC(=O)Nc1nc2ccc(NC(=O)c3c(F)c(F)c(OC)c(F)c3F)cc2s1 13.3%
Oc1ccc2ccccc2c1N=Nc1nccs1 13.5%
Cc1nnc(NC(=O)CSc2nccn2-c2cccc(C)c2C)s1 8.52%
NC(=O)CC(NC(=O)Cc1ccc(Br)cc1)c1ccc(NC2CC3CCC2C3)c([N+](=O)[O-])c1 (centres undefined) 10.1%
COc1ccc(NC(=O)C2(C)Cc3c(-c4cccc(NC(C)=O)c4)ccnc3O2)cc1 (centres undefined) 9.41%
CCOc1ccc(NC(=O)c2ccc(NC(=O)CN3C(=O)C(=O)N(CC(C)C)C3=O)cc2)cc1 9.37%
O=C(C1CC1)N1CC(=O)N2[C@H](CO)[C@@H](c3ccc(-c4ccccc4F)cc3)[C@@H]2C1 11.5%
C[C@@H]1CN([C@@H](C)CO)S(=O)(=O)c2ccc(C#Cc3ccc(F)cc3)cc2O[C@H]1CN(C)C(=O)c1ccccn1 9.03%
COc1cc(C#Cc2ccc3cc(CCCO)oc(=O)c3c2)cc(OC)c1 9.06%
C#Cc1cc(N2CCN(C(=O)c3ccoc3)CC2)n2nc(-c3cccc(Cl)c3)cc2n1 8.96%
CC[N+]1(CC)CC2=Cc3ccccc3CC2C1 (centres undefined) 13.8%

Activity (quench increase), inactive:
C[C@@H]1CN([C@@H](C)CO)S(=O)(=O)c2ccc(-c3ccc(F)cc3)cc2O[C@@H]1CN(C)CC1CC1 2.11%
Cc1ccc(S(=O)(=O)N(C)C[C@@H]2Oc3c(NC(=O)Nc4ccc(F)cc4)cccc3C(=O)N([C@H](C)CO)C[C@H]2C)cc1 0.333%
CC(=O)Nc1ccc(S(=O)(=O)N(C)c2nc3ccccc3nc2Cl)cc1 2.1%
C[C@H](CO)N1C[C@H](C)[C@H](CN(C)Cc2ccc(C(F)(F)F)cc2)Oc2ccc(NS(C)(=O)=O)cc2C1=O 3.24%
NC(=O)CC(NC(=O)Cc1cccc2ccccc12)c1ccc(NCc2cc(F)ccc2F)c([N+](=O)[O-])c1 (centres undefined) 0.166%
C[C@H](NC(=O)C[C@@H]1C[C@@H]2c3cc(NS(=O)(=O)c4ccc(F)cc4)ccc3O[C@@H]2[C@@H](CO)O1)c1ccccc1 0.793%
O=C1Nc2ccccc2C1=NN=Cc1ccco1 -2.93%
O=C(C[C@H]1CC[C@H]2[C@@H](COC[C@@H](O)CN2C(=O)c2ccc3c(c2)OCO3)O1)NC1Cc2ccccc2C1 3.06%
CS(=O)(=O)N1C[C@@H](O)COC[C@@H]2O[C@H](CC(=O)NC3Cc4ccccc4C3)CC[C@H]21 -1.79%
COc1ccc2c3c(n(C)c2c1)[C@@H](CO)N(CC1CC1)CC31CCN(C(=O)c2cccc(F)c2)CC1 -0.0985%
COc1cccc(-c2ccc3c(c2)[C@H]2[C@H](CCN2C(=O)c2ccc(F)cc2)[C@@H](CO)N3)c1 1.42%
O=C(NCCC1CCCCN1S(=O)(=O)c1ccc(F)cc1)C(=O)NC1CC1 (centres undefined) 3.1%
CCCC#Cc1ccc2c(c1)O[C@@H](CN(C)CC1CC1)[C@@H](C)CN([C@H](C)CO)S2(=O)=O 2.53%
O=C(Cn1c(NCCO)nc2ccccc21)c1ccc(Cl)cc1Cl 1.26%
C[C@H](CO)N1C[C@H](C)[C@@H](CN(C)C(=O)NC2CCCCC2)Oc2c(NC(=O)Nc3ccc(F)cc3)cccc2C1=O 3.54%
CO[C@H]1CN(C)C(=O)c2ccc(NC(=O)c3cccc(F)c3)cc2OC[C@H](C)N(CC2CC2)C[C@@H]1C -0.247%
COCC(=O)Nc1ccc2c(c1)OC[C@@H](C)N(C(=O)c1ccncc1)C[C@@H](C)[C@@H](OC)CN(C)C2=O -2.81%
Cc1ccc(S(=O)(=O)N[C@H]2CC[C@@H](CC(=O)N3CCc4ccccc4C3)O[C@H]2CO)cc1 -3.27%
Cc1ccc(S(=O)(=O)Nc2ccc3c(c2)C(=O)N([C@@H](C)CO)C[C@@H](C)[C@H](CN(C)Cc2ccc(C(=O)O)cc2)O3)cc1 5.34%
Cc1noc(C)c1S(=O)(=O)N(C)C[C@H]1Oc2c(NC(=O)c3cnccn3)cccc2C(=O)N([C@H](C)CO)C[C@H]1C -0.706%
CC(C)CC#Cc1ccc2c(c1)O[C@@H](CN(C)C(=O)c1ccccn1)[C@@H](C)CN([C@H](C)CO)S2(=O)=O 0.306%
Cc1c(CCC(=O)O)c(=O)oc2cc(OCc3ccc(Br)cc3)ccc12 0.947%
COc1ccccc1C#Cc1ccc([C@@H]2[C@@H](CO)N(C(=O)C3CC3)[C@H]2C#N)cc1 2.81%
COc1ccc(S(=O)(=O)Nc2ccc3c(c2)C(=O)N([C@H](C)CO)C[C@H](C)[C@@H](CN(C)Cc2ccc(-c4ccccc4)cc2)O3)cc1 1.93%
COc1ccc(/C=N/N=C2/C(=O)Nc3ccccc32)cc1O -1.27%
C[C@H]1CN([C@@H](C)CO)C(=O)Cc2cc(NS(=O)(=O)c3cn(C)cn3)ccc2O[C@H]1CN(C)C(=O)Nc1ccc(F)cc1 2.2%
O=C(C[C@H]1C[C@@H]2c3cc(NC(=O)CC4CC4)ccc3O[C@@H]2[C@H](CO)O1)NCc1ccccn1 -1.26%
C[C@@H]1CCCCO[C@@H](CN(C)CC2CC2)[C@@H](C)CN([C@H](C)CO)C(=O)c2cc(NC(=O)Nc3cccc4ccccc34)ccc2O1 -0.347%
CCNC(=O)C[C@@H]1CC[C@@H](NC(=O)NC2CCCCC2)[C@H](CO)O1 3.72%
CCN(CC)CCCNC(=O)c1cc2c(=O)[nH]c3ccc(C)cc3c2s1 4.04%
C[C@H](CO)N1C[C@H](C)[C@@H](CN(C)S(=O)(=O)c2ccccc2)Oc2ncc(-c3ccncc3)cc2C1=O 0.7%
O=C(NCC1COc2ccccc2O1)C1(c2ccccc2)CCCC1 (centres undefined) 1.14%
CNC(=O)C[C@@H]1CC[C@@H]2[C@@H](COc3ccc(NC(=O)c4ccc5c(c4)OCO5)cc3C(=O)N2C)O1 0.442%
C[C@@H]1CN([C@H](C)CO)C(=O)Cc2cc(NS(=O)(=O)c3ccc(F)cc3)ccc2O[C@H]1CN(C)C -0.0265%
CCCC#Cc1cnc2c(c1)C(=O)N([C@@H](C)CO)C[C@@H](C)[C@@H](CN(C)Cc1ccccc1F)O2 0.509%
CO[C@@H](CN(C)S(=O)(=O)c1ccccc1)[C@H](C)CN(Cc1ccccc1Cl)[C@H](C)CO -3.7%
CN(c1ccc(O)cc1)c1nc(-c2cccnc2)cs1 3.59%
S=c1[nH]nc(-c2ccc(Cl)cc2)n1CC1CCCO1 (centres undefined) -0.339%
COc1cccc(-c2cnc3c(NC(C)=O)cc(-c4cccc(NC(C)=O)c4)cn23)c1 -0.356%
CC1CCCCN1CCCNc1ccc(C(CC(N)=O)NC(=O)c2ccccc2)cc1[N+](=O)[O-] (centres undefined) -1.78%
CC1(C(=O)NCc2ccc(F)c(F)c2)Cc2c(-c3ccc4c(c3)OCO4)ccnc2O1 (centres undefined) 0.827%
O=C(C[C@H]1C[C@@H]2c3cc(NC(=O)c4ccc5c(c4)OCO5)ccc3O[C@@H]2[C@@H](CO)O1)NCCN1CCCCC1 0.031%
COc1ccc(/C=C2\CCc3ccccc3C2=O)c(OC)c1OC -2.36%
CCC(=O)N1CC2(CN(Cc3cccnc3)C2)c2c(n(C)c3cc(OC)ccc23)[C@@H]1CO -0.0075%
COc1ccc(CN(C)C[C@@H]2OCCCC[C@@H](C)Oc3ccc(NC(=O)Nc4ccc(OC)cc4)cc3C(=O)N([C@@H](C)CO)C[C@@H]2C)cc1 -0.139%
CNC(=O)c1cccc2nc3ccccc3nc12 -0.402%
CCC(=O)c1ccc(OCC(=O)OCC(=O)NC2CCCCCC2)cc1 5.07%
CC(=O)Nc1ccc2nc(NC(=O)CS(=O)(=O)c3ccc(F)cc3)sc2c1 0.717%
C[C@@H]1CN([C@H](C)CO)C(=O)c2cccc(NC(=O)Nc3ccccc3)c2O[C@@H]1CN(C)C(=O)NC1CCCCC1 -1.15%
CNC[C@H]1Oc2ccc(NC(=O)Nc3ccc(F)cc3)cc2C(=O)N([C@@H](C)CO)C[C@@H]1C 2.71%
COc1ccc(N2CCN(S(=O)(=O)c3ccc4c(c3)NC(=O)C(C)C(=O)N4)CC2)cc1 (centres undefined) 0.269%
CCOC(=O)C(C)Oc1cccc2c(=O)n(CC(=O)NCCc3ccc(OC)c(OC)c3)ccc12 (centres undefined) 2.66%
CN(CC(=O)Nc1ccc(Cl)cc1)C(=O)CNC(=O)c1ccc2ccccc2c1 -7.73%
C[C@@H]1CCCCO[C@@H](CN(C)C(=O)Cc2ccccc2)[C@H](C)CN([C@@H](C)CO)C(=O)c2cc(NC(=O)Nc3ccc(F)cc3)ccc2O1 -1.42%
C[C@@H](NC(=O)[C@@H]1[C@@H](CO)[C@@H]2Cn3c(ccc(C4=CCCCC4)c3=O)[C@@H]2N1C)c1ccccc1 1.82%
CCCNC(=O)[C@@H]1[C@@H](CO)[C@@H]2Cn3c(cccc3=O)[C@H]1N2C(=O)Nc1cc(F)ccc1F -0.221%
O=C(N[C@H]1CC[C@H](CCn2cc(-c3ccccc3F)nn2)O[C@@H]1CO)c1ccc2c(c1)OCO2 -1.87%
